# Measured values published in PubChem BioAssay.
# Calls of active or inactive are those of the source.
# Tests used:
# [1] = binders of probe aFSTL3 on microarray, primary screen, stem cell growth factor project, biochemical, small-molecule microarray, fluorescence 635/667 (AID 1064); settings: higher = more signal;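 note: measures binding of the biotinylated anti-FSTL3 antibody to printed compounds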
# [2] = binders from COS7 lysate, DM2A8 probe, primary screen, torsin A project, cell lysate, small-molecule microarray, fluorescence 635/667 (AID 1065); settings: higher = more signal, COS7 lysate expressing mutant human TOR1A
# [3] = binders of probe aFGF2 on microarray, primary screen, stem cell growth factor project, biochemical, small-molecule microarray, fluorescence 635/667 (AID 1067); settings: higher = more signal;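 note: measures binding of biotinylated aFGF2 protein to printed compounds on slides; z-score merges feature fluorescence and signal-to-noise across triplicate slides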
# [4] = binders of probe aFGF10 on microarray, primary screen, stem cell growth factor project, biochemical, small-molecule microarray, fluorescence 635/667 (AID 1071); settings: higher = more signal;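 note: score merges 667 nm spot intensity and signal to noise from triplicate slides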
# [5] = target: Neurogenic locus notch homolog protein 2 (Homo sapiens) (UniProt Q04721); assay: Notch2 binders on small-molecule microarrays, primary screen, biochemical, small-molecule microarray, 635 nm fluorescence, stem cell growth factors (AID 1073); settings: Notch2 binding, higher = more signal
# [6] = target: Pro-neuregulin-1, membrane-bound isoform (Homo sapiens) (UniProt Q02297); assay: NRG1 binders on small-molecule microarrays, primary screen, psychiatric disease protein project, biochemical, small-molecule microarray, fluorescence 635/667 (AID 1075); settings: NRG1 binding, 635 nm fluorescence, higher = more signal;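 note: score combines 667 nm spot fluorescence with signal to noise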
# [7] = test system: Neuregulin-1 EGF-like domain; assay: binders of neuregulin-1 EGF-like domain, primary screen, biochemical, small-molecule microarray, 635 nm fluorescence (AID 1081); settings: small-molecule microarray binding, higher = more signal;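 note: binding of the protein to compounds printed on small-molecule microarray slides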
# [8] = FRG1 promoter luciferase signal modulators, primary screen, FRG1 inhibition for FSHD, cell-based, C2C12 myotubes, firefly/Renilla luciferase, luminescence (AID 1084); settings: higher = more signal, called active from +8 up or from −8 down
# [9] = binders of probe aFST on microarray, primary screen, stem cell growth factor project, biochemical, small-molecule microarray, fluorescence 635/667 (AID 1086); settings: higher = more signal;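 note: score merges 667 nm fluorescence with signal-to-noise of each printed compound spot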
# [10] = binders of probe aHhip on microarray, primary screen, stem cell growth factor project, biochemical, small-molecule microarray, fluorescence 635/667 (AID 1087); settings: higher = more signal;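 note: score merges spot fluorescence at 667nm with spot signal to noise ratio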
# [11] = test system: PRMT1 (protein arginine N-methyltransferase 1); assay: PRMT1 binders on small-molecule microarrays, primary screen, biochemical, small-molecule microarray, 635 nm fluorescence (AID 1088); settings: small-molecule microarray binding, higher = more signal;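 note: binding of Prmt1 protein to compounds spotted on small-molecule microarray slides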
# [12] = yeast growth modulation, basal conditions, primary screen, YJM789 clinical isolate, OD600, 24 h (AID 1089);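 note: growth of clinical yeast isolate S. cerevisiae YJM 789 seeded 1000 cells per well; test concentration not given here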; settings: S. cerevisiae YJM789 growth, higher = more signal, called active from +8 up or from −8 down
# [13] = fission yeast growth modulation, primary screen, strain 972, OD600, 24 h, no modulator (AID 1090);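 note: basal condition with compound alone and no growth modifier present; test concentration not given here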; settings: S. pombe 972 growth, higher = more signal, called active from +8 up or from −8 down
# [14] = S. cerevisiae growth modulation with rapamycin, primary screen, strain BY4716, OD600, 96 h (AID 1091); settings: higher = more signal, called active from +8 up or from −8 down; note: test concentration not given here
# [15] = target: Torsin-1A-interacting protein 2 (Homo sapiens) (UniProt Q8NFQ8); assay: LULL1 binders on small-molecule microarray, primary screen, cell lysate, human LULL1 lysate, 635/667 nm fluorescence (AID 1092); settings: hLULL1 lysate binding, 635 nm fluorescence, higher = more signal;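 note: probe is lysate of COS7 cells overexpressing human LULL1; score merges per-feature 667 nm fluorescence with signal-to-noise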
# [16] = E. coli growth modulation, two-sided OD650, primary screen, E. coli filamentation project, strain DRC41, 24 h (AID 1093); settings: OD650, 24 h, higher = more signal, called active from +8 up or from −8 down;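 note: MC1000 strain lacking acrAB efflux and sulA so SOS filamentation is blocked; test concentration not given here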
# [17] = small-molecule microarray binders of probe aLefty2, primary screen, biochemical, biotinylated probe, 635/667 nm fluorescence (AID 1094); settings: higher = more signal;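 note: score merges spot fluorescence near 667 nm with spot signal-to-noise ratio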
# [18] = test system: Noggin (protein binding on small-molecule microarray); assay: Noggin binders on small-molecule microarray, primary screen, biochemical, 635/667 nm fluorescence (AID 1095); settings: 635 nm fluorescence, higher = more signal;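 note: score merges 667 nm feature fluorescence with signal to noise over triplicate slides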
# [19] = target: Neurogenic locus notch homolog protein 3 (Homo sapiens) (UniProt Q9UM47); assay: NOTCH3 binders on small-molecule microarray, primary screen, biochemical, 635/667 nm fluorescence (AID 1096); settings: NOTCH3 binding, 635 nm fluorescence, higher = more signal
# [20] = small-molecule microarray binders of probe aEGFR, primary screen, biochemical, biotinylated probe, 635/667 nm fluorescence (AID 1097); settings: higher = more signal;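 note: probe is a biotinylated anti-EGFR antibody binding compounds printed on slides; score combines fluorescence near 667 nm and signal to noise of each spot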
# Chain of Neurogenic locus notch homolog protein 2 (Homo sapiens) (Q04721 whole entry, looked up, canonical isoform): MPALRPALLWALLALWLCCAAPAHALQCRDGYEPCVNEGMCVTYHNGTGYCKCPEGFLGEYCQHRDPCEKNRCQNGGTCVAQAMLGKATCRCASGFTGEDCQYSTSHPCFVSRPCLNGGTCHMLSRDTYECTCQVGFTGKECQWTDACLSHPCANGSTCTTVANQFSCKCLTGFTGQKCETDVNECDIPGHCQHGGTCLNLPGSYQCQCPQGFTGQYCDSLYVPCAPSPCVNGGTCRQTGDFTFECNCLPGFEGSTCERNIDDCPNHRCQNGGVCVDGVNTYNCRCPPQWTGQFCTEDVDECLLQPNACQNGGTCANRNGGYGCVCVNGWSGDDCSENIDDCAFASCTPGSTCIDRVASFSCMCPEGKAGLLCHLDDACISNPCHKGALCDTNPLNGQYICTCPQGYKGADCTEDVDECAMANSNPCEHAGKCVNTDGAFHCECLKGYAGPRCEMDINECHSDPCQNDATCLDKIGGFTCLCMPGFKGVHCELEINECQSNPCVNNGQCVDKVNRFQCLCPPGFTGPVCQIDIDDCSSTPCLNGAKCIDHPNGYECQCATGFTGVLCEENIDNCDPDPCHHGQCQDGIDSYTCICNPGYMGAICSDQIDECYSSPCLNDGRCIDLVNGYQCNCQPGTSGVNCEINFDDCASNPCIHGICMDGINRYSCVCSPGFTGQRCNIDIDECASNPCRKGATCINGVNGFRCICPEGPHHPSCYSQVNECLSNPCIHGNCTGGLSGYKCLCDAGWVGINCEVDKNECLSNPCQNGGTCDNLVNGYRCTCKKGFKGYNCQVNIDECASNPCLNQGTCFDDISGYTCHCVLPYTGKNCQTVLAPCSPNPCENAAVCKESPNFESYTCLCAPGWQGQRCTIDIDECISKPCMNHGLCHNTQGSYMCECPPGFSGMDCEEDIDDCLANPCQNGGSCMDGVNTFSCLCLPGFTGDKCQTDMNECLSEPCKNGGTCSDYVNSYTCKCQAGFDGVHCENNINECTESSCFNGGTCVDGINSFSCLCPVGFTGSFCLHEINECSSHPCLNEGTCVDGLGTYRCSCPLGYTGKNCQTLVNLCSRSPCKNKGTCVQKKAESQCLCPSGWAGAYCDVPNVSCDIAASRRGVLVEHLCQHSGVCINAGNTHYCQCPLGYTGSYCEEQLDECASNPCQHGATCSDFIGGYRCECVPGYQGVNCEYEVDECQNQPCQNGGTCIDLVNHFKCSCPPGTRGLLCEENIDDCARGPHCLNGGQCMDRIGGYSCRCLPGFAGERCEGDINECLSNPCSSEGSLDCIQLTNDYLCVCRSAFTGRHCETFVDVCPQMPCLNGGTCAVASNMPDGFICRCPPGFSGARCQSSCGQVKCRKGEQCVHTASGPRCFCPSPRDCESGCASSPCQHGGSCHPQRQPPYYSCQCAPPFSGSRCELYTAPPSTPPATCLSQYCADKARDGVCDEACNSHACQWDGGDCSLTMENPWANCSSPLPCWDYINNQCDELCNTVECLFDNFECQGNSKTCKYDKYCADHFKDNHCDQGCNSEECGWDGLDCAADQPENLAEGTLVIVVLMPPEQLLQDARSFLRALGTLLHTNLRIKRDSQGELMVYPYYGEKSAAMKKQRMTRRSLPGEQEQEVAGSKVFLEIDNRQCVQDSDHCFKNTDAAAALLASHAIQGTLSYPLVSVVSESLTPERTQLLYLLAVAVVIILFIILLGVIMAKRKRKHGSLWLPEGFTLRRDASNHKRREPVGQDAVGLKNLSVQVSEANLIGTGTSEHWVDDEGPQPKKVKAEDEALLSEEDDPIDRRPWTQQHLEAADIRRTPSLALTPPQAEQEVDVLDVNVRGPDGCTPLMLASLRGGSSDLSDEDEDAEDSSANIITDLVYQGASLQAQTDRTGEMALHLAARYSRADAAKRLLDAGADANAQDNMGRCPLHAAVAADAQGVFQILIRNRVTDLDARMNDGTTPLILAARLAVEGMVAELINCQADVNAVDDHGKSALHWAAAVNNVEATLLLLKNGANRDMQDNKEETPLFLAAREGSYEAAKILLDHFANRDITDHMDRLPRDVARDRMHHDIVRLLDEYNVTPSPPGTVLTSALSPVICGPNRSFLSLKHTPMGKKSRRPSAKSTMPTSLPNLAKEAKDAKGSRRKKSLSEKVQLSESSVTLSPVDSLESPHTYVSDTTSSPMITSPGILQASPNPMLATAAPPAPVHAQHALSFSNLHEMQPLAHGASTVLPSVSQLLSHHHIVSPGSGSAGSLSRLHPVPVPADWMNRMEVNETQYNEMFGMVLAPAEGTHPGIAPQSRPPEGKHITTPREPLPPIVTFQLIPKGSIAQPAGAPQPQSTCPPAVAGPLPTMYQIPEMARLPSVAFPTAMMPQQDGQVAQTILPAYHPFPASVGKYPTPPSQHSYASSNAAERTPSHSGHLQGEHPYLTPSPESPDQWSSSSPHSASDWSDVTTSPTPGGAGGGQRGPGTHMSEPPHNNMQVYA
# Chain of Pro-neuregulin-1, membrane-bound isoform (Homo sapiens) (Q02297 whole entry, looked up, the tested form may be a part, canonical isoform): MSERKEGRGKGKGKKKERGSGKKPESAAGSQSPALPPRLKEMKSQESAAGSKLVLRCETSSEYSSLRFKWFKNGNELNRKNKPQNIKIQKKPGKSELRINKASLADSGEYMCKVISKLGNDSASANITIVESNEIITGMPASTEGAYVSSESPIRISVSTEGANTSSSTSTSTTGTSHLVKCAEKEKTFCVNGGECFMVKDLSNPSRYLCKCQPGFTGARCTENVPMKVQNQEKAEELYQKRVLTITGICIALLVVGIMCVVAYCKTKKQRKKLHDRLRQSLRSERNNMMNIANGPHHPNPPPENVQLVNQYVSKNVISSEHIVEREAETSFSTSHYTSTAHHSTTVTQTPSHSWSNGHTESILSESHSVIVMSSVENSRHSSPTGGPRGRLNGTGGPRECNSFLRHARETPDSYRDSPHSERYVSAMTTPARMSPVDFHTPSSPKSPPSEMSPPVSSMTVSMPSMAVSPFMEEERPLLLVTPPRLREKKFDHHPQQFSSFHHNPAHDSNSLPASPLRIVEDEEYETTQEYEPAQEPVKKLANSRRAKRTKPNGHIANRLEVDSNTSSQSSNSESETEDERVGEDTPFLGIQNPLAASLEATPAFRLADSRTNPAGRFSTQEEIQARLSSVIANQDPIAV
# Chain of Torsin-1A-interacting protein 2 (Homo sapiens) (Q8NFQ8 whole entry, looked up): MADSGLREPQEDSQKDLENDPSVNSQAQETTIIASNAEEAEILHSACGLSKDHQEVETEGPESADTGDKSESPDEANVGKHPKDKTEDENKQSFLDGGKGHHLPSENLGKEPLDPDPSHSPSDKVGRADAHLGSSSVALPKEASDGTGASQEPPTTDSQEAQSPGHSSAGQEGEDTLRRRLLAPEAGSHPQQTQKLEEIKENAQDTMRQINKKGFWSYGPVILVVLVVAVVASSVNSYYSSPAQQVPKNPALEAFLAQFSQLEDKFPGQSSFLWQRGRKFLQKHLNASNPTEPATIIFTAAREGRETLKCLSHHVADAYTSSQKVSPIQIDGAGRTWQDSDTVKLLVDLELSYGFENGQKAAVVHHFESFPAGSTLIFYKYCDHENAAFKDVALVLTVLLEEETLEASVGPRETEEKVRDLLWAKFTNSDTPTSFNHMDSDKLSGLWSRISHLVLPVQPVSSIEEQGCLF
Structure (SMILES),composite z-score [1],composite z-score [2],composite z-score [3],composite z-score [4],composite z-score [5],composite z-score [6],composite z-score [7],z-score [8],composite z-score [9],composite z-score [10],composite z-score [11],z-score [12],z-score [13],z-score [14],composite z-score [15],z-score [16],composite z-score [17],composite z-score [18],composite z-score [19],composite z-score [20]
O=c1cccc(-c2cccc(Cl)c2)o1,-0.118,-0.341,-0.0937,0.299,-0.0173,-0.0364,0.409,2.02 (inactive),0.433,-0.223,0.0485,-3.86 (inactive),-4.41 (inactive),5.45 (inactive),0.0149,0.658 (inactive),-0.0927,-0.162,0.136,-0.0304
COCCOC(=O)N1C(=O)[C@@]2(c3cc(C#Cc4ccc(OC)cc4)ccc31)[C@H](C(=O)NC[C@H](O)c1ccccc1)[C@H]1C(=O)O[C@H](c3ccccc3)[C@H](c3ccccc3)N1[C@@H]2c1ccc(O)cc1,-0.179,0.504,0.0086,0.589,1.37,0.566,1.23,0.427 (inactive),0.57,0.012,1.54,0.254 (inactive),1.06 (inactive),1.08 (inactive),2.49,0.394 (inactive),-0.0159,0.793,1.05,0.268
C[C@@H](OCc1ccccc1)C1NC(=O)[C@@]23C(=O)N[C@@H](Cc4ccccc4)C2[C@H](C)[C@@]2(C)O[C@H]2C3/C=C/C/C=C\CNC(=O)CNC1=O (stereo not given in full),-0.231,0.667,-0.132,0.25,-1.08,-0.366,-0.002,-0.0275 (inactive),-0.294,-0.134,-0.615,0.569 (inactive),-1.32 (inactive),-0.929 (inactive),0.621,-0.557 (inactive),-0.145,-0.526,-0.0955,-0.24
CC(C)(C)OC(=O)CC[C@@]1(C(=O)O)N=C(c2ccc(OCCCO)cc2)O[C@@H]1c1ccccc1CN=[N+]=[N-],0.761,0.348,0.0732,0.246,0.717,1.03,1.19,5.39 (inactive),0.971,0.259,1.29,0.947 (inactive),0.642 (inactive),0.0515 (inactive),2.84,0.882 (inactive),0.36,-0.195,0.44,0.272
NC(=O)NCC#Cc1ccc2c(c1)[C@]1(C(=O)N2)[C@H](C(=O)O)[C@H]2C(=O)O[C@H](c3ccccc3)[C@H](c3ccccc3)N2[C@@H]1c1ccccc1OCCO,0.991,0.396,-0.0749,0.776,0.231,1.99,1.01,-0.765 (inactive),0.734,0.291,1.43,-1.39 (inactive),-1.19 (inactive),-0.675 (inactive),1.43,3.22 (inactive),0.857,1.01,1.11,0.0223
C=CCC(OC(C)=O)[C@@H]1[C@@H](N(Cc2cc3ccccc3o2)C(=O)c2ccc(C)cc2)c2cc(OCCCO)ccc2N1C(=O)Cc1ccc2ccccc2c1 (stereo not given in full),0.222,-0.603,0.0755,0.113,-0.242,-0.0075,-0.345,-0.286 (inactive),0.292,0.107,-0.208,0.627 (inactive),-0.423 (inactive),0.469 (inactive),0.0257,2.18 (inactive),0.18,1.81,-0.725,-0.094
CCOC(=CC(=O)OC)CC(O)c1cccc(Cl)c1 (stereo not given),0.201,0.071,-0.0504,-0.157,-0.124,1.43,1.37,-3.65 (inactive),-0.595,-0.303,1.39,-4.05 (inactive),-7.01 (inactive),-1.53 (inactive),2.4,0.341 (inactive),-0.125,-0.673,0.27,-0.128
CC(=O)n1cc(C(O)C2C=CC3C(=O)N(c4ccccc4)C(=O)C3N2Nc2ccccc2)c2ccccc21 (stereo not given),1.87,0.489,0.447,0.893,1.52,0.837,1.11,0.621 (inactive),1.1,-0.0702,0.174,0.514 (inactive),0.965 (inactive),0.102 (inactive),2.73,-1.18 (inactive),0.203,-0.272,0.816,0.672
CCOC(=O)C[C@H]1[C@H](OC(=O)Cc2ccc3c(c2)OCO3)[C@@H](NC(=O)C2CCCCC2)c2cc(OCCCO)ccc2N1C(=O)c1ccc2ccccc2n1,0.695,0.246,-0.003,0.234,0.904,0.196,0.519,-2.88 (inactive),0.857,-0.335,0.688,0.327 (inactive),-1.46 (inactive),-0.591 (inactive),1.34,0.848 (inactive),-0.0798,1.98,1.09,0.0428
COC(=O)[C@@]1(Cc2ccc(OC)cc2)[C@H]2c3cc(C(=O)N4CCCC4)n(CCc4cc5ccccc5[nH]4)c3C[C@H]2CN1C(=O)c1ccccc1,0.649,0.115,0.194,0.614,1.36,1.9,1.1,0.562 (inactive),1.71,0.363,0.907,0.596 (inactive),2.61 (inactive),1.72 (inactive),3.43,-0.12 (inactive),0.507,0.364,1.05,0.0464
